From PubChem BioAssay AID2216 (Broad Institute, 2009)
Hit rate of the full screen: of about 300,000 compounds, about 3,300 (1.1%) were called active. Inconclusive results (about 6%) are left out. This is one part of a sample in which actives are shown more often than they occur. A number with no mark means an inactive call.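 Rule for the calls: active = more than half of the replicate wells show a fall in the fluorescence ratio signal beyond about 16% (limit read from the data, passing the limit was not always enough); inconclusive = exactly half of the replicate wells pass the set limit; inactive = fewer than half of replicates pass the limit.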

The compounds below were run on Ran GTPase (GTP-bound) - importin-beta complex (assay: inhibitors of RanGTP-importin-beta interaction, primary screen, biochemical, FRET, CFP-Ran, YFP-importin-beta, homogeneous (AID 2216;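 note: 0% = DMSO wells and 100% = Ran loaded with GDP instead of GTP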)). Settings: cell-free CFP-Ran/YFP-importin-beta FRET ratio; hits give high values; concentration not given here.
`Cc1cc2nc3c(=O)n(Cc4ccccc4)c(=O)[nH]c3nc2cc1N` was tested, and the inhibition was -261%. `Cc1noc(C)c1CSCC(=O)N(CCC(C)C)c1c(N)n(Cc2ccccc2)c(=O)[nH]c1=O` showed an inhibition of -1.15%. `Fc1ccc(NC(=S)N2CCc3[nH]c4ccccc4c3C2)cc1` gave an inhibition of 9.84%. Compound `Cc1cc2c(cc1C)NC(c1ccccn1)C1=C(CC(C)(C)CC1=O)N2` (stereo not given) has an inhibition of -3.07%. In the case of `COc1ccccc1CCC(=O)OCC(=O)N1CCN(S(=O)(=O)c2ccc(C)cc2C)CC1`, the inhibition is reported as -0.0627%. With `CCN(CCCNC(=O)CCn1c(=O)[nH]c2ccsc2c1=O)c1ccccc1` the inhibition was 8.57%. In the case of `COCCn1c(SC(C)C(=O)NC2CC2)nnc1-c1cccc(C)c1` (stereo not given), the inhibition is reported as -0.425%. `CCOc1ccc(C(=O)CCN2CCOCC2)cc1` showed an inhibition of 4.03%. With `N#Cc1c(C(F)(F)F)cc(-c2ccc(Cl)cc2)nc1SCC(=O)O` the inhibition was -1.29%. `O=C(Oc1ccc(-c2nnco2)cc1)c1ccc(F)c(S(=O)(=O)N2CCOCC2)c1` was tested, and the inhibition was 1.51%. `O=C1c2ccccc2S(=O)(=O)N1CC(O)Cn1c2ccccc2c2ccccc21` (stereo not given) gave an inhibition of 3.48%. With `CC1CN(c2cc(=O)n(-c3cccc(Br)c3)c(=O)[nH]2)CC(C)O1` (stereo not given) the inhibition was 39.6% (active). `O=S(=O)(NC1CCCCC1N1CCC(O)CC1)c1ccc(Cl)cc1` (stereo not given) was tested, and the inhibition was 74.6% (active). With `CC(=O)N1CCc2c(sc(NC(=O)CCS(=O)(=O)c3ccc(C)cc3)c2C(N)=O)C1` the inhibition was 32.8% (active). `CSCCC(NC(=O)c1ccco1)C(=O)Nc1cc(C)ccn1` (stereo not given) gave an inhibition of -2.09%. `N#C/C(=C/c1ccc(-c2ccccc2[N+](=O)[O-])o1)C(=O)NCCN1CCCCC1` showed an inhibition of 0.797%. `Cc1cc(C)c(S(=O)(=O)n2cc(C(C)C(N)C(=O)O)c3ccccc32)c(C)c1` (stereo not given) gave an inhibition of -3.39%. For `NC(=O)c1c(Nc2nc3c(F)cccc3s2)sc2c1CCCC2`, the inhibition was 154% (active). Compound `O=C(Nc1ccc2nc3n(c(=O)c2c1)CCCCC3)c1ccccc1Cl` has an inhibition of -0.768%. `Cc1ccccc1-c1nc(C#N)c(NCc2ccco2)o1` gave an inhibition of -0.838%. `O=C(Nc1cc2c3c(c1)CC(=O)N3CCC2)c1ccccc1F` showed an inhibition of 0.312%. For `Cc1ccnc(NC(=O)CNC(=O)c2ccccc2)c1`, the inhibition was 5.13%. `CCS(=O)(=O)c1ccc(-c2cccc(NC(=O)c3ccc(Br)o3)c2)nn1` was tested, and the inhibition was 2.1%. In the case of `NC(=O)CSc1nnc(NC(=O)c2ccc3ccccc3c2)s1`, the inhibition is reported as 5.81%. `Cc1ccc(-n2c(O)c(C=Nc3ccc(S(=O)(=O)Nc4ncccn4)cc3)c3ccccc3c2=O)cc1C` showed an inhibition of -1.55%.
